# Test results taken from PubChem BioAssay (NCI).
# This is part of a sample that, as a whole, favours compounds with a hit. Of some 83,000 tested, about 20% had one in any assay.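 How to read the values: 0–100, growth inhibition (40 = 60% inhibited); 0, no net growth; -100 to 0, cell death (-40 = 40% of starting cells died; -100 = all dead).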 Calls of active or inactive are those of the source. How the source made its calls: active means growth percent below 10; inactive means the rest.
# Tested on: SW-620 colon
# Test: NCI-60 one-dose screen, 48 h (100 = growth as untreated, 0 = no growth, -100 = all killed)
# Settings: 10 µM unless noted
row,SMILES,growth
1,Cc1cc(-c2ccccc2)cc(SC#N)[n+]1[O-],38.1% (inactive)
2,CSc1nc(N)c(CNC(C)c2ccccc2)c(=O)n1C (stereo unspecified),107% (inactive)
3,Nc1c(-c2nc3ccc(Br)cc3c(=O)[nH]2)nnn1-c1ccccc1,88.1% (inactive)
4,CN1CCN(c2ccc3nc(/N=C/c4ccc5sc(-c6ccc([N+](=O)[O-])cc6)nc5c4)sc3c2)CC1,116% (inactive)
5,C/C(Cc1ccc(Cl)cc1)=C(/c1ccc(Cl)cc1)c1ccc(OCCN(C)C)cc1,-32.4% (active)
6,Cc1ccc(NC(=O)C(Cl)Cl)cc1,106% (inactive)
7,Cc1cnc(Nc2ccc(N3CCN(C)CC3)cc2)nc1Nc1ccc(Cl)c(NS(=O)(=O)C(C)(C)C)c1,1.76% (active)
8,CCn1c(Sc2nnc(NC(=O)CSC(=S)N3CCCCC3)s2)nc2c1c(=O)n(C)c(=O)n2C,61.8% (inactive)
9,CNC(=O)c1cc(Oc2ccc3nc(Nc4cc(Cl)cc(Cl)c4)ccc3c2)ccn1,45.6% (inactive)
10,C[C@@H]1CC[C@@H]2[C@@H]1[C@H](OC(=O)/C=C/c1ccccc1)[C@]1(C3CCCCC3)C[C@@H](NC(=O)CO)[C@@]2(C)O1,90% (inactive)
11,O=C1CCC(N2C(=O)c3cccc(NCCCC4CCN(CCNC(=O)c5cc6c(o5)C(=O)c5ccccc5C6=O)CC4)c3C2=O)C(=O)N1 (stereo unspecified),-77.9% (active)
12,CC(=[N-])N1CCC[C@@H](Nc2c3ccccc3nc3ccccc23)C1.[Cl][Pt].[NH-]CCC[NH-],20.5% (inactive)
13,Cc1ccc2c(n1)C(=O)C(Oc1ccc(F)cc1)=CC2=O,84.7% (inactive)
14,O=S(=O)(NCCNc1cc(-c2c(-c3cccc(O)c3)nc3sccn23)ccn1)c1ccc(Cl)cc1,89.2% (inactive)
15,CN(C)CCOC(=O)Nc1ccc(Cl)cc1,104% (inactive)
16,CCCCCCCCN(CCCCCCCC)C(=N)c1ccnc2ccccc12,-68.1% (active)
17,COc1cc(-c2ncn(/C=C\c3nnco3)n2)cc(C(F)(F)F)c1,14.6% (inactive)

# Tested on: MCF7 breast
# Test: as above
# Settings: 10 µM unless noted
row,SMILES,growth
1,O=C(CC12CC3CC(CC(C3)C1)C2)NCCOCCOCCNC(=O)c1cc2c(o1)C(=O)c1ccccc1C2=O,-68.4% (active)
2,CCN(CC)CCCNC(=O)c1ccc(N)cc1,95.1% (inactive)
3,CCCCCCCCc1cc[n+](CC(=O)c2ccc(Br)cc2)cc1,-74% (active)
4,CC/C=C/[C@@H]1C=C[C@@H]2CCC[C@H]2[C@@H]1CC[C@H](O)[C@H](C)N,-85.8% (active)
5,N#Cc1c(NC(=O)c2ccc(Br)cc2)sc2c1CCCC2,13.1% (inactive)
6,O=[N+]([O-])c1ccc2[nH]cc(-c3c4ccsc4cc4[nH]c5ccc([N+](=O)[O-])cc5c34)c2c1,9.14% (active)
7,Cc1nc(Nc2ccc(N)cc2)c2ccccc2n1,75.8% (inactive)
8,CCCCN(Cc1ccc(C(=O)NO)cc1)C(=O)Nc1ccc(OCCCCCCCCCn2cc(CCCCC(=O)N[C@H](C(=O)N3C[C@H](O)C[C@H]3C(=O)NCc3ccc(-c4scnc4C)cc3)C(C)(C)C)nn2)cc1,8.44% (active)
9,COc1ccc(OC)c(/C=C2\COc3ccc(O)cc3C2=O)c1,19.7% (inactive)
10,CCOC(=O)C1=C(C)NC(SCc2nnc(-c3ccc(Cl)cc3)o2)=NC1c1ccc(Cl)cc1Cl (stereo unspecified),32% (inactive)
11,O[C@H]1CO[C@H]2[C@@H]1OC[C@@H]2Oc1ccc(Nc2ccnc(Nc3ccc(O[C@H]4CO[C@H]5[C@@H]4OC[C@@H]5O)c(Cl)c3)n2)cc1Cl,14.6% (inactive)
12,COc1ccc(-n2nnc(C(=O)NCCc3c[nH]c4ccc(F)cc34)c2C)cc1,95.7% (inactive)
13,CC(=O)Nc1ccc2c(c1)Cc1c(F)cccc1-2,35.9% (inactive)
14,O=C1c2cccc3c(-c4ccc(-c5nc6c7ccccc7c7ccccc7c6[nH]5)cc4)ccc(c23)C(=O)N1CCN1CCNCC1,-6.7% (active)
15,C=C(C=O)C1CCC2(C(=O)O)CCC3(C)C(CCC4C5(C)CCC(O)C(C)(C)C5CCC43C)C12 (stereo unspecified),6.07% (active)
16,NC(=O)CC1(O)C=C(Br)C(=O)C(Br)=C1,25.6% (inactive)
17,Cc1ccc(-n2nnc(C3=NCCc4c3[nH]c3ccc(Cl)cc43)c2C)cc1,77.8% (inactive)
18,CCN(CC)CC(O)CNc1c2ccc(Cl)cc2nc2ccc(OC)cc12 (stereo unspecified),-0.467% (active)
19,C=C1C(=O)O[C@H]2[C@H]1CC/C(C(=O)NCCCCCCCCNC(=O)/C1=C/CC[C@@]3(C)O[C@H]3[C@H]3OC(=O)C(=C)[C@@H]3CC1)=C\CC[C@@]1(C)O[C@@H]21,37.9% (inactive)
20,NS(=O)(=O)c1cn(-c2ncnc3nc[nH]c23)ccc1=O,104% (inactive)

row,SMILES,growth
1,O[C@H]1CO[C@H]2[C@@H]1OC[C@@H]2Oc1ccc(Nc2nc(Nc3ccc(F)c(Cl)c3)ncc2F)cc1Cl,88.3% (inactive)
2,N#Cc1c(NC(=O)c2cccc(C(F)(F)F)c2)sc2c1CCC(=O)C2,7.82% (active)
3,Cc1cc(-c2ccccc2)cc(SC#N)[n+]1[O-],23% (inactive)
4,CSc1nc(N)c(CNC(C)c2ccccc2)c(=O)n1C (stereo unspecified),93.5% (inactive)
5,Nc1c(-c2nc3ccc(Br)cc3c(=O)[nH]2)nnn1-c1ccccc1,78.7% (inactive)
6,CN1CCN(c2ccc3nc(/N=C/c4ccc5sc(-c6ccc([N+](=O)[O-])cc6)nc5c4)sc3c2)CC1,94.7% (inactive)
7,C/C(Cc1ccc(Cl)cc1)=C(/c1ccc(Cl)cc1)c1ccc(OCCN(C)C)cc1,11% (inactive)
8,Cc1ccc(NC(=O)C(Cl)Cl)cc1,94.6% (inactive)
9,Cc1cnc(Nc2ccc(N3CCN(C)CC3)cc2)nc1Nc1ccc(Cl)c(NS(=O)(=O)C(C)(C)C)c1,5.84% (active)
10,CCn1c(Sc2nnc(NC(=O)CSC(=S)N3CCCCC3)s2)nc2c1c(=O)n(C)c(=O)n2C,91.9% (inactive)
11,CNC(=O)c1cc(Oc2ccc3nc(Nc4cc(Cl)cc(Cl)c4)ccc3c2)ccn1,38.8% (inactive)
12,C[C@@H]1CC[C@@H]2[C@@H]1[C@H](OC(=O)/C=C/c1ccccc1)[C@]1(C3CCCCC3)C[C@@H](NC(=O)CO)[C@@]2(C)O1,89.6% (inactive)
13,O=C1CCC(N2C(=O)c3cccc(NCCCC4CCN(CCNC(=O)c5cc6c(o5)C(=O)c5ccccc5C6=O)CC4)c3C2=O)C(=O)N1 (stereo unspecified),-65.4% (active)
14,CC(=[N-])N1CCC[C@@H](Nc2c3ccccc3nc3ccccc23)C1.[Cl][Pt].[NH-]CCC[NH-],10.6% (inactive)
15,Cc1ccc2c(n1)C(=O)C(Oc1ccc(F)cc1)=CC2=O,81.1% (inactive)
16,O=S(=O)(NCCNc1cc(-c2c(-c3cccc(O)c3)nc3sccn23)ccn1)c1ccc(Cl)cc1,47.8% (inactive)
17,CN(C)CCOC(=O)Nc1ccc(Cl)cc1,94.4% (inactive)
18,CCCCCCCCN(CCCCCCCC)C(=N)c1ccnc2ccccc12,-74.6% (active)
19,COc1cc(-c2ncn(/C=C\c3nnco3)n2)cc(C(F)(F)F)c1,8.23% (active)
